Whole data set: some 33,000 sequences, median “E-score (-0.5 to 0.5)” near -0.013, cut for the highest 2% near 0.3. Many of the other results were omitted from the sample, so the highest values are more common in it than they were.
Target: T1, Msn1 (UniProt P22148)
T1 sequence: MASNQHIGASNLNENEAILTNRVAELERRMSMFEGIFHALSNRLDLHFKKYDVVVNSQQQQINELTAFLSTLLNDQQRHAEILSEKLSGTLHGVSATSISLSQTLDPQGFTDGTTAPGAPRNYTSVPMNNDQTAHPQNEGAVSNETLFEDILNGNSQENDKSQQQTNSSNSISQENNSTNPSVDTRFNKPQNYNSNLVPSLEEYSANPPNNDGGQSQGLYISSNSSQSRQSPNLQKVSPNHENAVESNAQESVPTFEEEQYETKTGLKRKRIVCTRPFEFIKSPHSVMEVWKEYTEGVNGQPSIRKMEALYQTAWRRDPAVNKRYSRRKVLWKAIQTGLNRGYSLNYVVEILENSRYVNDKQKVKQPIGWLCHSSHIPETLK
Assay: PBM E-score (8-mer binding enrichment) (E-score (-0.5 to 0.5)); higher = stronger / more preferred TF binding
Settings: protein concentration: 200 nM; construct: GST-full length
Outline: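 E-scores (a modified Wilcoxon-Mann-Whitney statistic) were assigned by the Universal PBM Analysis Suite to every ungapped eight-base word pooled with its reverse complement. The input came from universal all-10-mer Agilent arrays made double-stranded by primer extension and probed with GST-tagged yeast transcription factors at about 100-200 nM. Fluorescent anti-GST detected bound protein, and masliner normalised the scans.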

| Sequence | PBM E-score |
| --- | --- |
| CAGGACCA | -0.0434 |
| GCCAAAGC | -0.0464 |
| AGCTCTTA | -0.0201 |
| TATTGGCA | 0.0554 |
| CCCGGACG | -0.156 |
| GACCTATC | 0.0973 |
| CCCATGTC | 0.316 |
| CACAAAAC | 0.0522 |
| GCGACATA | 0.299 |
| AACGGACT | -0.00389 |
| CCTTTGAA | -0.154 |
| ACCAGGAC | 0.329 |
| CAGGCGGA | 0.223 |
| ATGTCGTG | 0.337 |
| CTTAGAGA | -0.00262 |
| ACGTTAGT | 0.0228 |
| TCAAATAA | 0.234 |
| TAGACACA | 0.163 |
| TAATGTCA | 0.259 |
| AACGCTAC | -0.137 |
| CACAGACA | 0.36 |
| AGTTAGAC | 0.124 |
| CCACCCAG | -0.0137 |
| AGTGGACC | -0.0955 |
| CACAAAGC | 0.161 |

| Sequence | PBM E-score |
| --- | --- |
| GCGCTTGA | 0.00998 |
| AATGGCCT | -0.164 |
| ACGAGTAT | -0.134 |
| CGTCCCGC | 0.0266 |
| TGAGTGAA | -0.115 |
| ATCCCGGG | 0.0417 |
| CGTGGACA | 0.408 |
| ACGAGCTC | -0.0205 |
| CAATTCAG | 0.0996 |
| AGTGAGGA | -0.0425 |
| CGAATGAC | 0.258 |
| TACAAACA | 0.301 |
| GCATGTAC | 0.291 |
| AGCAGTTA | -0.0695 |
| GGTACAAA | 0.456 |
| ACTGGGCC | -0.0731 |
| CAAATTTC | 0.184 |
| GGTCACAA | -0.0198 |
| CGCGGGCC | -0.105 |
| AGACAATA | 0.428 |
| CTTATGTC | 0.374 |
| ATTCCGGG | 0.14 |
| AATTTGAC | 0.194 |
| ATATGGAG | 0.12 |
| TATAAAAA | 0.318 |

| Sequence | PBM E-score |
| --- | --- |
| ATTTGACG | 0.15 |
| TAGACGAA | 0.0138 |
| ACCAGCCG | -0.0866 |
| AGGGGGCG | -0.416 |
| TTGCCAAA | -0.0227 |
| ACATGTCA | 0.358 |
| AGTAGGCA | -0.07 |
| CCTGCTTC | -0.172 |
| AGTCCTGC | 0.0243 |
| AGCCACTA | -0.0424 |
| CGGGGTAC | -0.216 |
| TAAGATAA | 0.0274 |
| CACTAATA | 0.0713 |
| CGGACCAC | -0.0995 |
| CCACTTAC | -0.133 |
| AGAGGACC | -0.208 |
| AATGTCAG | 0.254 |
| AATGAGAG | -0.161 |
| CATGTCCG | 0.436 |
| ATTTGTTA | 0.087 |
| GGACTTTA | 0.328 |
| GAGTCCTA | 0.0172 |
| AGAGGTTG | -0.182 |
| CTAGCCAA | 0.00535 |
| GTGAGAAA | 0.124 |

| Sequence | PBM E-score |
| --- | --- |
| ACTGTCTG | 0.079 |
| GGTGGATA | 0.0155 |
| ATTGGACG | 0.211 |
| ACCCCACA | -0.0822 |
| GACCCGAC | -0.0784 |
| AATAACTC | 0.00363 |
| TGAGACAA | 0.397 |
| ATGTCTCA | 0.446 |
| CACATAAC | 0.0195 |
| ATGTCTGC | 0.286 |
| CCTGGACG | -0.182 |
| GGACACAA | 0.462 |
| CACAGACC | 0.0741 |
| CATTTGTA | 0.36 |
| CATAGTAG | 0.0607 |
| CAACAAAA | 0.0735 |
| GGGAAAAA | 0.185 |
| ATCCTACA | -0.189 |
| TATACAAA | 0.183 |
| CACAAATC | 0.0687 |
| GAGGGCCA | -0.104 |
| CCAGTACG | -0.0732 |
| CTTGGACA | 0.44 |
| CCTGTCTC | -0.0622 |
| AATGGTCG | -0.0526 |

| Sequence | PBM E-score |
| --- | --- |
| CACCCACA | -0.132 |
| GACATACC | 0.4 |
| CCCAGACA | 0.199 |
| GATTTGTA | 0.31 |
| AAGCGAGA | -0.127 |
| TCTAGCAA | 0.0862 |
| AAGGTCGT | -0.0332 |
| GAGCCCTC | -0.318 |
| AGATTTTC | 0.0741 |
| CCGAGATC | 0.0634 |
| AGAAATCC | -0.0711 |
| GATGGGGA | -0.143 |
| TATGGACA | 0.476 |
| GAGTGGCC | -0.224 |
| CAAGTCCG | 0.0478 |
| ACCGATAG | 0.0834 |
| GACAATAC | 0.377 |
| AAAGTCCG | 0.342 |
| TGCGGACA | 0.427 |
| AAAGTCGT | 0.223 |
| CGGGCAAG | 0.0918 |
| AGAGGACT | -0.21 |
| AAAGTCCA | 0.378 |
| CGTAAGGA | -0.0491 |
| TGTCACAA | 0.378 |

| Sequence | PBM E-score |
| --- | --- |
| CTTTGTGC | 0.058 |
| AGCAAAGC | -0.143 |
| AAGGGACT | 0.0205 |
| CAATTGAG | -0.0282 |
| CCACGACA | 0.179 |
| CCAACGGA | -0.08 |
| ACAAAAGA | 0.27 |
| TTACAAAA | 0.12 |
| ACCAACAG | -0.127 |
| ACAAAATG | 0.312 |
| CCATGTAC | 0.216 |
| CGGACCAG | -0.125 |
| ACGAATCA | 0.13 |
| GACATACA | 0.414 |
| ATAAAATA | 0.183 |
| GCAAATAA | 0.0601 |
| GAGACCTC | -0.0881 |
| ACAATGTC | 0.452 |
| TCAGCTCA | -0.149 |
| AGGTCCGA | 0.132 |
| ATATCACG | -0.0452 |
| ATGCGACG | -0.249 |
| TCTTGTCA | 0.238 |
| AATTGTGT | -0.0542 |
| AAGGACCT | 0.0694 |

| Sequence | PBM E-score |
| --- | --- |
| GTATGGAA | -0.0401 |
| ATAACAAT | 0.00977 |
| GTCAGGAC | 0.316 |
| AGGTACAA | 0.394 |
| GCACAAGA | -0.0415 |
| AAACAAAT | 0.199 |
| ATATTTTC | 0.226 |
| CACTGCCG | 0.0826 |
| GTCGGAGA | 0.0165 |
| ATTTAGAG | 0.0544 |
| CGTAGCAC | -0.0105 |
| GTGTCAAA | 0.096 |
| CAAAGTGC | 0.0233 |
| ATCATGTC | 0.278 |
| AATGTGCG | -0.0792 |
| CTACAATC | 0.0383 |
| AGATCTGC | 0.0313 |
| ATAGGACG | 0.242 |
| ATTAGTCA | 0.0896 |
| CCATTTAC | 0.0112 |
| AAGGGACA | 0.44 |
| GAACAGGC | -0.164 |
| ACATATCG | 0.231 |
| ACTTGTCC | 0.467 |
| ACTAGGAC | 0.426 |

| Sequence | PBM E-score |
| --- | --- |
| TAACAAAA | 0.228 |
| CTAATGTC | 0.378 |
| TGACATCA | 0.257 |
| AGTACCAA | 0.175 |
| ATTGCTGC | -0.0878 |
| CAAGATAA | 0.324 |
| CGCTAGGA | -0.0538 |
| AAAGATAA | 0.14 |
| TGTCTGAA | 0.364 |
| AAATAGCA | -0.00406 |
| CCTGTCCG | 0.117 |
| AATTTTGC | 0.0375 |
| CGGACCTA | 0.00062 |
| ACATTTCA | 0.363 |
| GCTGTCCC | -0.0712 |
| ATTCCGGA | 0.313 |
| CGTAGGGA | 0.0214 |
| AATGTATA | 0.323 |
| GCCTTTGA | 0.0544 |
| ACGGGCGG | -0.141 |
| ATACGACA | 0.133 |
| AAGACAAA | 0.45 |
| CCAAAAGC | 0.0259 |
| ATGTCCGC | 0.44 |
| CAATTGTA | 0.184 |

| Sequence | PBM E-score |
| --- | --- |
| CTGTCTTA | 0.181 |
| ATGACAGC | 0.149 |
| ATCCGAAC | -0.00081 |
| ATAAAGTG | 0.154 |
| AAATGTTA | 0.165 |
| AAATGTCG | 0.412 |
| CGAATCGA | 0.213 |
| GCCACACA | -0.0564 |
| TTACATAA | 0.0155 |
| ACTAAAAA | 0.309 |
| CGTGTCTC | 0.26 |
| GCATCACA | -0.0397 |
| GCTTTTCC | -0.0951 |
| CAGAATGA | 0.0577 |
| AGGGACAA | 0.487 |
| CGAATGTC | 0.386 |
| AGACAACT | 0.147 |
| AATGTAAT | 0.193 |
| ACCTAAAA | 0.0426 |

— the supplement of paper PMC3334620
